Six1-Eya2 blk: qHTS Assay for Inhibitors of the Six1/Eya2 Interaction. Homeobox protein SIX1 (Homo sapiens) + Protein phosphatase EYA2 (Homo sapiens), …. AlphaScreen GST-Six1/His-Eya2 binding, biochemical; hits give low values. activity change, % (no concentration beside the values). 360,000 tested, 0.56% active. AID 651725, 2012; in the data active means activity change below about -65%; inconclusive means mostly about -30% to -63%
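AlphaScreen luminescence read after one hour at 37 °C in darkness. Pin-transferred compounds met GST-Six1 and His-Eya2 protein (5X stock 250 nM/500 nM) plus glutathione donor and Ni-chelate acceptor beads (5X, 50 ug/mL).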
DT40 TDP1 CPT: qHTS for Inhibitors of human tyrosyl-DNA phosphodiesterase 1 (TDP1): qHTS in cells in presence of CPT; chicken DT40 Tdp1-/-;hTDP1 cells + 20 nM CPT, ATP luminescence, 48 h; Potency, µM (doses to about 46.2 µM), inactives show at the highest dose activity change, negative = growth inhibition, actives largely listed as inhibitors; 420,000 tested, 12% active; AID 686979, 2013; further: potency means the concentration at half of the fitted maximal effect; nearly all actives have a fitted effect of over 55% in size
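Chicken DT40 Tdp1-/- cells complemented with human TDP1, 400 cells/well, exposed to compounds plus 20 nM camptothecin for at least 48 h at 37 C; viability read as ATP content by CellTiter-Glo luminescence.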
CtBP-E1A blk: qHTS Assay for Inhibitors of the CtBP/E1A Interaction. CtBP / adenovirus E1A interaction (AlphaScreen). AlphaScreen GST-E1A/His-CtBP binding, 1536-well; hits give low values. activity change, % (no concentration beside the values). 340,000 tested, 0.49% active. AID 651724, 2012; in the data active means activity change below about -65%; inconclusive means mostly about -30% to -63%
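Protein mix (5X: 125 nM each GST-E1A, His-CtBP) was incubated with pinned compound 2 h at 37 deg C in dark, in 50 mM Tris pH 8.0 buffer with 300 mM NaCl. Glutathione donor and nickel acceptor beads followed; AlphaScreen signal read after 1 h.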
DT40 TDP1 no CPT: qHTS for Inhibitors of human tyrosyl-DNA phosphodiesterase 1 (TDP1): qHTS in cells in absence of CPT; AID 686978, 2013; 420,000 tested, 15% active; Potency, µM (series often up to 46.2 µM), for the others: at the highest dose activity change, negative = growth inhibition, actives largely listed as inhibitors; DT40 Tdp1-/- hTDP1 cells, no CPT, ATP luminescence, 48 h; further: potency means the concentration at half of the fitted maximal effect; nearly all actives have a fitted effect of over 55% in size
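Cells were dispensed at 400 per well, compounds added by pin tool, plates incubated ≥48 hr at 37 °C, then CellTiter-Glo added for 30 min at room temperature before luminescence reading. Line: DT40 Tdp1-/- complemented with hTDP1; camptothecin omitted.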
IL-1B inflam inh: qHTS for Inhibitors of Inflammasome Signaling: IL-1-beta AlphaLISA Primary Screen; activity change, % at 57.5 µM; THP-1 LPS/ATP IL-1B secretion, AlphaLISA, 16 h; hits give low values; 360,000 tested, 4.7% active; in the data active means activity change below about -50%; inconclusive means mostly about -30% to -49%
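THP-1 cells pretreated 1 hr with compounds (up to 57.5 uM final), then stimulated with LPS (250 ng/mL final) plus ATP (1.25 mM final); secreted IL-1B measured by AlphaLISA after 16 hr, decreased signal indicating inhibition.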
TDP1 block: qHTS Assay for Inhibitors of Tyrosyl-DNA Phosphodiesterase (TDP1). recombinant TDP1, AlphaScreen DNA substrate cleavage. AID 485290, 2010. 350,000 tested, 0.28% active. Potency, µM (highest dose often 130 µM), for the others: top-dose activity change, negative = inhibition, hits mostly inhibitors. Tyrosyl-DNA phosphodiesterase 1 (Homo sapiens), Q9NUW8; further: potency means the concentration at half of the fitted maximal effect; nearly all actives have a fitted effect of over 40% in size
Target sequence (Q9NUW8 whole entry, looked up): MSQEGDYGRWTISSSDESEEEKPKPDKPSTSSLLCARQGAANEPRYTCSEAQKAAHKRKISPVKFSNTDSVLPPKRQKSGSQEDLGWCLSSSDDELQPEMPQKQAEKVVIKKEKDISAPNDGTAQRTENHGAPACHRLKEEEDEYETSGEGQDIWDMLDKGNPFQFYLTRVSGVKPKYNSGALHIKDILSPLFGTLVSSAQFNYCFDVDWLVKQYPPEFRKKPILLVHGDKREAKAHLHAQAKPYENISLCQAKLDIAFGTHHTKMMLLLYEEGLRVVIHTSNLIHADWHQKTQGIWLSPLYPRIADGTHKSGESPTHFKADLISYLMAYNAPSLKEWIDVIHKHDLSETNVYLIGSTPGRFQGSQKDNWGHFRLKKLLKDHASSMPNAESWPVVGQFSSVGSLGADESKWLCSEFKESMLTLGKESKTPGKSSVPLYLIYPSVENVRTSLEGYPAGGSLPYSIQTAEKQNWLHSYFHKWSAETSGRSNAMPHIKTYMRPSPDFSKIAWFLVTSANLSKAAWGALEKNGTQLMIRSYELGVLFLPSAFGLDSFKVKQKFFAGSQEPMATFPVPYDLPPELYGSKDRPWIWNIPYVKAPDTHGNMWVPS
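Compounds were preincubated with Tdp1 (1 nM final) for 15 min at room temperature before substrate (15 nM final) started a 5 min reaction; beads (10 ug/ml final) were then added for 10 min before AlphaScreen detection.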
* marks the source's active call; other numbers are inactive results; ? = inconclusive; / = no result shown; ! = not confirmed by another sample; [ ] = remark or other dose. In the library only some 18% were active in any assay of this set; here they are far more common. Unless noted, the call rests on the fitted dose curve; in most records, active means well fitted curve in the direction sought with a large enough effect; inconclusive means small, poorly fitted or top-dose-only effect, or another doubt; inactive means no such curve, though single readings can be large; an effect the other way counts as inactive or inconclusive. On the % scale 0 is the no-effect control and ±100 the full control effect.

SMILES	Six1-Eya2 blk	DT40 TDP1 CPT	CtBP-E1A blk	DT40 TDP1 no CPT	IL-1B inflam inh	TDP1 block
[O]=[Cr](=[O])([OH])[O][Cr](=[O])(=[O])[OH]	/	?	/	17µM*	/	6.3µM*!
O=C(N/N=C/c1c(O)n(Cc2ccccc2)c(=O)[nH]c1=O)c1ccccc1O	-89*	5%	0	-27%	32	8%
COCCOC(=O)c1c(C)n(C)c2ccc(OC(=O)N(C)C)cc12	2	-14%	10	-25%	3	4%
Cn1c(O)c(/C=C2\N=c3ccccc3=C2CCNC(=S)NC2CC2)c(=O)n(C)c1=O	-6	15µM*	6	23µM*	-96*	/
O=C1c2ccccc2C2(c3ccc(Cl)cc3)NCCN12 (centres undefined)	4	4%	-1	-16%	-53*	6%
Cc1cccn2c(=O)c3cc(C(=O)N4CCC5(CC4)OCCO5)n(C)c3nc12	-1	1.2µM*	11	1.3µM*	7	1%
COC(=O)C1=C(c2ccc(OC(F)(F)F)cc2)C[C@@H]2CC[C@H]1N2C(=O)NCCc1ccccc1	7	2.9µM*	0	?	0	1%
CCOC(=O)c1ccc(N2C(=O)c3n[nH]c(-c4cccs4)c3C2c2ccc(Cl)cc2Cl)cc1 (centres undefined)	/	?	/	18µM*	/	9%
COc1ccc(-c2nn3c(=O)cc(CN4CCN(C(=O)COc5ccc(F)cc5)CC4)nc3s2)cc1	/	-28%	/	?	/	0%
C[C@@]12CC(=O)[C@H]3[C@@H](CCC4=CC(=O)CC[C@]43C)[C@H]1CCC2=O	/	/	/	/	/	7%[56.1 µM]
Cn1c(O)c(C=NC2CCCCCC2)c(=O)[nH]c1=S	5	-17%	15	15%	-9	-3%
COc1cccc(C(O)c2nc(-c3ccncc3)cs2)c1 (centres undefined)	4	23µM*	-1	9.2µM*	13	/
CCCC(C)c1nnc(NC(=O)CCS(=O)(=O)c2ccccc2)s1 (centres undefined)	-11	7.3µM*	-2	4.1µM*	-96*	-12%[0.0935 µM]
CCC(=NCCc1c[nH]c2ccccc12)c1c(O)n(-c2ccc(C)cc2)c(=O)[nH]c1=O	0	?	3	?	8	5%
O=C(Cl)c1ccccc1F	/	/	/	/	/	-6%
COC(=O)C1=C(c2ccc(OC)c(OC)c2)C[C@@H]2CC[C@H]1N2C(=O)NCCc1ccccc1	1	-27%	2	?	25	-2%
COc1ccc(-n2c(SC)nc3ccccc3c2=O)cc1	-3	15µM*	0	18µM*	18	0%
COc1ccc(CNC(=O)C2CCN(c3nc(OC)nc(OC)n3)CC2)cc1	-1	?	10	16µM*	13	/
CCCC[C@H]1C(=O)O[C@H](C)[C@H](NC(=O)c2cccc(NC=O)c2OC)C(=O)O[C@@H](C)[C@@H]1OC(=O)CC(C)C	/	?	/	6.7µM*	/	13%
C[C@]12CCC3[C@@H](CC[C@H]4C[C@@H](O)CC[C@]34C)C1CCC2=O (some centres undefined)	6	?	7	?	74	/
CC1CN(CCc2ccccc2)CC(C)O1 (centres undefined)	4	-3%	0	0%	15	4%
CC1CC(OP(O)(=S)c2ccc(N(C)C)cc2NC(=O)c2cccs2)CC(C)(C)C1 (centres undefined)	-27	?	-10	?	20	7%
C=CCc1c(C)nc(C)nc1N/N=C/c1ccc(N(C)C)cc1	-9	4.6µM*	-9	21µM*	20	6%
Cc1ccccc1Cn1cnc2c(oc3ccccc32)c1=O	-18	?	0	?	-18	0%
Cc1ccc(/C=C2\C(=O)NC(=S)N(c3ccc(F)cc3)C2=O)s1	-14	2.9µM*	1	5.8µM*	-108*	-4%
SMILES	Six1-Eya2 blk	DT40 TDP1 CPT	CtBP-E1A blk	DT40 TDP1 no CPT	IL-1B inflam inh	TDP1 block
CCOC(=O)[C@]12Cc3cc(C)ccc3[C@H]1N(Cc1ccccc1)C(=O)c1cc(F)c(F)cc12	-3	21µM*	5	15µM*	/	/
COc1cc2c(cc1O)C[C@H]1NCCc3cc4c(c-2c31)OCO4	-65*	18µM*	-79*	23µM*	-26	4%
CC[C@H]1CC2CN3CCc4c([nH]c5cc(OC)ccc45)[C@](C(=O)OC)(C2)[C@H]13	-28	?	-24	?	4	/
COc1nc(N)nc2c1ncn2[C@@H]1O[C@H](CO)[C@@H](O)[C@@H]1O	/	?	/	-26%	/	/
Cc1ccc(S(=O)(=O)N[C@@H](CCCCN)C(=O)CCl)cc1	5	8.4µM*!	-1	8.4µM*!	-11	-4%[56.1 µM]
COC(=O)c1ccc(CC(C(=O)c2ccccc2)N(C)C)cc1 (centres undefined)	-2	?	/	?	0	/
Brc1ccc2c(c1)C(OC1CN3CCC1CC3)c1ccccc1CS2 (centres undefined)	-14	13µM*	-10	5.2µM*	-80*	1%
Cc1ccc(-n2c(=O)[nH]c3ccc(Br)cc3c2=O)cc1	/	-28%	/	-21%	/	0%[12.3 µM]
CCCCCn1c(=O)c(C(=O)Nc2nc3ccccc3[nH]2)c(O)c2ccccc21	5	2.9µM*	1	5.2µM*	15	/
CCCCn1c(CN2CCN(c3ccc(F)cc3)CC2)nc2c1c(=O)n(C)c(=O)n2C	-1	1.6µM*	2	1.6µM*	47	5%
COc1cc2[nH]c(=O)n(-c3ccccc3)c(=O)c2cc1OC	-3	-11%	-3	8%	-21	2%
COC(=O)C1=C(c2ccc(F)cc2OCc2ccccc2)C[C@@H]2CC[C@H]1N2C(=O)NCc1ccc(OC)cc1	-14	?	-5	?	?	0%
CC(C)OC(=O)C1C(=O)NC2(C)CC1c1ccccc1O2 (centres undefined)	-1	-9%	6	-14%	?	-1%
CCCCCn1c(=O)c(C(=O)NCCc2ccccc2)c(O)c2ccccc21	22	?	18	?	80	/
Cc1ccc(Cn2cccc(C(=O)Nc3cc([N+](=O)[O-])ccc3C)c2=O)cc1	/	-16%	/	?	/	3%
COC(=O)C1=C(c2ccc(OC(F)(F)F)cc2)C[C@@H]2CC[C@H]1N2C(=O)NCc1cc(C)oc1C(F)(F)F	1	?	6	21µM*	16	-1%

Source: PubChem BioAssay
